Assay results as given in the supplement of paper PMC9262897, “Low-cost anti-mycobacterial drug discovery using engineered E. coli” (Nature Communications, 2022).
Where a name gives a salt, the structure may show the parent alone. ± gives the standard deviation of the averaged measurements.

Legend:
Assay in all cases: growth (OD600 after 10 h); higher = more growth (less inhibition)
[1] = tested on: E. coli TESEC Alr+ wild-type control; conditions: compound 0.1 mM; raw OD600 reference: median of DMSO wells 0.241, cell-free background 0.041
Protocol: (§1)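 TESEC Mtb Alr E. coli, or the Alr+ wild-type control, in 384-well plates with Prestwick library compounds at 0.1 mM and 1% DMSO, across arabinose induction levels of 1E3 to 1E7 nM. Growth is read as OD600 after 10 h at 37 °C in triplicate biological replicates.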

E. coli TESEC Mtb Alr [2] = conditions: compound 0.1 mM
Protocol: as §1

E. coli TESEC Mtb Asd = conditions: compound 0.1 mM
Protocol: (§2)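 TESEC E. coli strains in which the native enzyme is deleted and replaced by arabinose-inducible Mtb Asd, DapB, CysH or TrpD, each grown in its selective medium. Strains were screened against the Prestwick library at 0.1 mM and 1% DMSO in 384-well format at low and high arabinose induction. Growth is read as OD600 after 10 h in triplicate.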

E. coli TESEC Mtb DapB = conditions: compound 0.1 mM
Protocol: as §2

E. coli TESEC Mtb Alr [3] = conditions: compound 0.1 mM; remark: listed apart in the source
Protocol: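 TESEC Mtb Alr E. coli (ΔaraC ΔtolC ΔentC Δalr ΔdadX, arabinose-inducible Mtb Alr) or the Alr+ wild-type control strain, grown in defined M9-fructose medium without D-alanine in 96-well plates with Prestwick library compounds at 0.1 mM and 1% DMSO. Low Alr induction is 0.1 µM arabinose and high induction is 10 mM arabinose.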

[4] = arabinose 1000 nM, raw OD600 reference: median of DMSO wells 0.294, cell-free background 0.041
[5] = arabinose 10000 nM, raw OD600 reference: median of DMSO wells 0.264, cell-free background 0.041
[6] = arabinose 100000 nM, raw OD600 reference: median of DMSO wells 0.201, cell-free background 0.041
[7] = arabinose 1000000 nM, raw OD600 reference: median of DMSO wells 0.193, cell-free background 0.041
[8] = arabinose 10000000 nM, raw OD600 reference: median of DMSO wells 0.146, cell-free background 0.041
[9] = arabinose induction (level): High, raw OD600 reference: median of DMSO wells 0.331, cell-free background 0.041
[10] = arabinose induction (level): Low, raw OD600 reference: median of DMSO wells 0.417, cell-free background 0.041
[11] = arabinose induction (level): High, raw OD600 reference: median of DMSO wells […], cell-free background 0.041
[12] = arabinose induction (level): Low, raw OD600 reference: median of DMSO wells 0.227, cell-free background 0.041
[13] = arabinose 100 nM, raw OD600 reference: median of DMSO wells 0.413, cell-free background 0.052
[14] = arabinose 10000000 nM, raw OD600 reference: median of DMSO wells […], cell-free background 0.052

Row | Structure (SMILES) | growth [1] | growth (E. coli TESEC Mtb Alr [2]; [4]) | growth (E. coli TESEC Mtb Alr [2]; [5]) | growth (E. coli TESEC Mtb Alr [2]; [6]) | growth (E. coli TESEC Mtb Alr [2]; [7]) | growth (E. coli TESEC Mtb Alr [2]; [8]) | growth (E. coli TESEC Mtb Asd; [9]) | growth (E. coli TESEC Mtb Asd; [10]) | growth (E. coli TESEC Mtb DapB; [11]) | growth (E. coli TESEC Mtb DapB; [12]) | growth (E. coli TESEC Mtb Alr [3]; [13]) | growth (E. coli TESEC Mtb Alr [3]; [14])
1 | Cc1scc2c1N(C(=O)CN1CCN(C)CC1)c1ccccc1NC2=O [Telenzepine dihydrochloride] | 0.242 ± 0.0054 | 0.309 ± 0.0066 | 0.241 ± 0.0053 | 0.208 ± 0.012 | 0.162 ± 0.0049 | 0.153 ± 0.0031 | 0.321 ± 0.083 | 0.442 ± 0.025 | 0.1919 ± 0.0014 | 0.264 ± 0.071 | 0.407 ± 0.011 | 0.338 ± 0.0097
2 | O=C(O)c1ccccc1C(=O)Nc1ccc(S(=O)(=O)Nc2nccs2)cc1 [Phthalylsulfathiazole] | 0.245 ± 0.0086 | 0.298 ± 0.011 | 0.266 ± 0.022 | 0.198 ± 0.02 | 0.184 ± 0.0082 | 0.166 ± 0.0046 | 0.468 ± 0.023 | 0.445 ± 0.036 | 0.212 ± 0.016 | 0.239 ± 0.01 | 0.405 ± 0.019 | 0.333 ± 0.0071
3 | COc1cc(C(=O)OCCCN2CCCN(CCCOC(=O)c3cc(OC)c(OC)c(OC)c3)CC2)cc(OC)c1OC [Dilazep dihydrochloride] | 0.174 ± 0.0063 | 0.264 ± 0.034 | 0.291 ± 0.0076 | 0.18 ± 0.0077 | 0.118 ± 0.0022 | 0.154 ± 0.0029 | 0.232 ± 0.023 | 0.35 ± 0.051 | 0.171 ± 0.013 | 0.211 ± 0.034 | 0.417 ± 0.012 | 0.316 ± 0.029
4 | CC(C)C(=O)c1c(C(C)C)nn2ccccc12 [Ibudilast] | 0.163 ± 0.0085 | 0.221 ± 0.0062 | 0.245 ± 0.0022 | 0.148 ± 0.0046 | 0.134 ± 0.0043 | 0.127 ± 0.0043 | 0.183 ± 0.011 | 0.372 ± 0.032 | 0.194 ± 0.012 | 0.208 ± 0.038 | 0.401 ± 0.0083 | 0.229 ± 0.0069
5 | C[C@H](CCC(=O)O)[C@H]1CC[C@H]2[C@@H]3[C@H](O)C[C@@H]4C[C@H](O)CC[C@]4(C)[C@H]3CC[C@]12C [Chenodiol] | 0.247 ± 0.0086 | 0.263 ± 0.0097 | 0.221 ± 0.0073 | 0.278 ± 0.021 | 0.146 ± 0.0057 | 0.143 ± 0.0086 | 0.216 ± 0.071 | 0.289 ± 0.049 | 0.168 ± 0.026 | 0.179 ± 0.0059 | 0.392 ± 0.0058 | 0.209 ± 0.02
6 | CSc1ccc2c(c1)N(CCC1CCCCN1C)c1ccccc1S2 (centres undefined) [Thioridazine hydrochloride] | 0.04013 ± 0.00015 | 0.0427 ± 0.0046 | 0.0393 ± 0.00064 | 0.04037 ± 0.00031 | 0.03907 ± 0.00012 | 0.04007 ± 5.8e-05 | 0.0505 ± 0.0013 | 0.0523 ± 0.0022 | 0.04803 ± 0.00029 | 0.0782 ± 0.052 | 0.178 ± 0.21 | 0.05103 ± 0.00015
7 | COCC(=O)Nc1c(I)c(C(=O)NCC(O)CO)c(I)c(C(=O)N(C)CC(O)CO)c1I (centres undefined) [Iopromide] | 0.259 ± 0.016 | 0.329 ± 0.021 | 0.289 ± 0.014 | 0.237 ± 0.0091 | 0.188 ± 0.0057 | 0.156 ± 0.013 | 0.491 ± 0.0086 | 0.464 ± 0.028 | 0.213 ± 0.022 | 0.257 ± 0.043 | 0.401 ± 0.019 | 0.349 ± 0.018
8 | CC[C@H]1OC(=O)C[C@@H](O)[C@H](C)[C@@H](O[C@@H]2O[C@H](C)[C@@H](O[C@H]3C[C@@](C)(O)[C@@H](O)[C@H](C)O3)[C@H](N(C)C)[C@H]2O)[C@@H](CC=O)C[C@@H](C)C(=O)/C=C/C(C)=C/[C@@H]1CO[C@@H]1O[C@H](C)[C@@H](O)[C@@H](OC)[C@H]1OC [Tylosin] | 0.04133 ± 5.8e-05 | 0.0588 ± 0.0023 | 0.0397 ± 0.00017 | 0.0503 ± 0.0012 | 0.03953 ± 0.00032 | 0.0429 ± 0.0013 | 0.0667 ± 0.004 | 0.0597 ± 0.0035 | 0.0739 ± 0.0012 | 0.0754 ± 0.0056 | 0.249 ± 0.12 | 0.0521 ± 0.00046
9 | Nc1c2c(nc3ccccc13)CCCC2O (racemic) [Hydroxytacrine maleate (R,S)] | 0.227 ± 0.0038 | 0.264 ± 0.028 | 0.257 ± 0.0076 | 0.202 ± 0.025 | 0.176 ± 0.0061 | 0.144 ± 0.0023 | 0.218 ± 0.012 | 0.257 ± 0.034 | 0.203 ± 0.018 | 0.205 ± 0.015 | 0.4 ± 0.0077 | 0.352 ± 0.0099
10 | COc1ccccc1N1CCN(CC(O)COc2cccc3ccccc23)CC1 (centres undefined) [Naftopidil dihydrochloride] | 0.0455 ± 0.00068 | 0.0439 ± 0.0023 | 0.0416 ± 0.00044 | 0.0537 ± 0.0089 | 0.0425 ± 0.001 | 0.0492 ± 0.0015 | 0.0476 ± 0.00036 | 0.0516 ± 0.0046 | 0.0582 ± 0.0019 | 0.0626 ± 0.0085 | 0.4077 ± 0.0026 | 0.0524 ± 0.0021
11 | O=C(OCC(O)CO)c1ccccc1Nc1ccnc2cc(Cl)ccc12 (centres undefined) [Glafenine hydrochloride] | 0.116 ± 0.0048 | 0.146 ± 0.006 | 0.164 ± 0.017 | 0.187 ± 0.026 | 0.102 ± 0.0023 | 0.144 ± 0.0045 | 0.253 ± 0.04 | 0.17 ± 0.021 | 0.196 ± 0.0089 | 0.276 ± 0.059 | 0.384 ± 0.022 | 0.149 ± 0.02
12 | CCOc1ccc(NC(C)=O)cc1 [Phenacetin] | 0.243 ± 0.0043 | 0.2912 ± 0.0014 | 0.27 ± 0.0042 | 0.231 ± 0.028 | 0.1828 ± 0.0017 | 0.152 ± 0.0045 | 0.345 ± 0.083 | 0.413 ± 0.084 | 0.208 ± 0.019 | 0.224 ± 0.012 | 0.411 ± 0.011 | 0.329 ± 0.019
13 | COC(=O)C1=C(C)NC(C)=C(C(=O)OCCN(C)Cc2ccccc2)C1c1cccc([N+](=O)[O-])c1 (centres undefined) [Nicardipine hydrochloride] | 0.0481 ± 0.0012 | 0.0453 ± 0.0013 | 0.04637 ± 0.00021 | 0.049 ± 0.0015 | 0.045 ± 0.0027 | 0.0566 ± 0.0042 | 0.054 ± 0.0024 | 0.0558 ± 0.0072 | 0.107 ± 0.079 | 0.0547 ± 0.0015 | 0.3938 ± 0.0022 | 0.0545 ± 0.0036
14 | CC1=C(CC(=O)O)c2cc(F)ccc2/C1=C\c1ccc([S+](C)[O-])cc1 (centres undefined) [Sulindac] | 0.166 ± 0.0055 | 0.206 ± 0.0077 | 0.181 ± 0.0019 | 0.125 ± 0.0091 | 0.0898 ± 0.0021 | 0.103 ± 0.0038 | 0.151 ± 0.018 | 0.243 ± 0.012 | 0.151 ± 0.013 | 0.196 ± 0.054 | 0.364 ± 0.063 | 0.11 ± 0.01
15 | O=C(O)Cc1cc(I)c(Oc2ccc(O)c(I)c2)c(I)c1 [Tiratricol, 3,3',5-triiodothyroacetic acid] | 0.0409 ± 0.00083 | 0.0428 ± 0.0019 | 0.04123 ± 0.00021 | 0.0442 ± 0.0023 | 0.0408 ± 0.00017 | 0.0558 ± 0.002 | 0.057 ± 0.0056 | 0.06 ± 0.0072 | 0.0676 ± 0.0044 | 0.108 ± 0.09 | 0.167 ± 0.087 | 0.05437 ± 0.00015
16 | C[N+](C)(C)CCCCCC[N+](C)(C)C [Hexamethonium dibromide dihydrate] | 0.247 ± 0.0066 | 0.27 ± 0.018 | 0.245 ± 0.0047 | 0.191 ± 0.022 | 0.1745 ± 0.00064 | 0.138 ± 0.0063 | 0.344 ± 0.048 | 0.454 ± 0.015 | 0.205 ± 0.014 | 0.233 ± 0.042 | 0.425 ± 0.0087 | 0.384 ± 0.015
17 | CC1CCc2c(N3CCC(O)CC3)c(F)cc3c(=O)c(C(=O)O)cn1c23 (centres undefined) [Nadifloxacin] | 0.04253 ± 5.8e-05 | 0.04043 ± 0.00023 | 0.0418 ± 0.0029 | 0.0437 ± 0.005 | 0.03983 ± 0.00031 | 0.04117 ± 0.00023 | 0.0522 ± 0.007 | 0.0485 ± 0.0008 | 0.0495 ± 0.00066 | 0.0498 ± 0.0021 | 0.0535 ± 0.00072 | 0.05197 ± 5.8e-05
